Most compounds without a hit are left out; they make up all but 17% or so of the library.
TDP1 cell CPT: DT40-hTDP1 cell growth loss with CPT; chicken DT40 Tdp1-/-;hTDP1 cells + 20 nM CPT, ATP luminescence, 48 h; Potency, µM (titrated, usually from 46.2 µM), actives largely listed as inhibitors; 12% of 420,000 active; note: nearly all actives have a fitted effect of over 55% in size
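Chicken DT40 Tdp1-/- cells stably complemented with human TDP1 were seeded at 400 cells/well in medium containing 20 nM camptothecin, exposed to pin-transferred compounds, and grown at 37 °C for at least 48 hr. Viability was read as ATP luminescence.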
DT40 TDP1 no CPT: qHTS for Inhibitors of human tyrosyl-DNA phosphodiesterase 1 (TDP1): qHTS in cells in absence of CPT; DT40 Tdp1-/- hTDP1 cells, no CPT, ATP luminescence, 48 h; Potency, µM (highest dose often 46.2 µM), hits mostly inhibitors; 15% of 420,000 active; note: nearly all actives have a fitted effect of over 55% in size
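No-CPT arm: Tdp1-/-;hTDP1 DT40 cells (400/well) plus compounds, incubated ≥48 hr at 37 °C. Readout CellTiter-Glo luminescence.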
TDP1 block: blocks human tyrosyl-DNA phosphodiesterase 1; AID 485290; recombinant TDP1, AlphaScreen DNA substrate cleavage; 0.28% of 350,000 active; Potency, µM (doses to about 130 µM), usual class: inhibitors; note: nearly all actives have a fitted effect of over 40% in size
Target sequence (Q9NUW8 whole entry, looked up): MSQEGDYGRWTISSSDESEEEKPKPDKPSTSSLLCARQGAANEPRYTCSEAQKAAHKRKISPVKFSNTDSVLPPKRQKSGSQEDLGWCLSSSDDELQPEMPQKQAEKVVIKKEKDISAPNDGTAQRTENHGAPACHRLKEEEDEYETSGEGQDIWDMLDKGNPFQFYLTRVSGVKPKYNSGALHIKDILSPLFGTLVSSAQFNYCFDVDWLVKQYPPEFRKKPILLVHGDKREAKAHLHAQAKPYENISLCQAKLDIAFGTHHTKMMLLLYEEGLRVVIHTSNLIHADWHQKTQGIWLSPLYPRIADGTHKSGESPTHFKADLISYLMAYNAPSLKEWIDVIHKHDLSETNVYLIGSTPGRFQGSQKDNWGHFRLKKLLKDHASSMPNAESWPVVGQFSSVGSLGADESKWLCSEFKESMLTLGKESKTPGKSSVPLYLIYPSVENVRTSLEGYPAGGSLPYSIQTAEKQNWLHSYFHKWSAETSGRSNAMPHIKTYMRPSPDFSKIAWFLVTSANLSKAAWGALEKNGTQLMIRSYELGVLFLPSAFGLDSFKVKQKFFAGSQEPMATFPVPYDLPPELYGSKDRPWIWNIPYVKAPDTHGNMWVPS
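Here, a 5' biotin and 3' phosphotyrosine-FITC DNA oligonucleotide reports Tdp1 activity: intact substrate bridges AlphaScreen beads, while cleavage leaves a 3' phosphate and drops signal. All incubations at room temperature.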
ClpP mod: qHTS Assay for Activators of ClpP. purified B. subtilis ClpP, FRET peptide cleavage, 20 min. Potency, µM (highest dose often 57.5 µM). 1.9% of 340,000 active. AID 651965, 2013; active = well fitted falling curve with a large enough effect; inconclusive = small, poorly fitted or top-dose-only effect; inactive = no such curve, though single readings can be large or run the other way; note: the source files actives as falling curves though it sought activators and does not explain the sign; nearly all actives have a fitted effect of over 65% in size
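Purified B. subtilis ClpP, 10 microg/mL final in Tris/HCl pH8 with KCl, BSA, glycerol and Tween-20, cleaved an Abz/nitrotyrosine-quenched decapeptide. Fluorescence (ex 320, em 430) was read at 0 and 20 min at room temperature. Delta was normalized to 5.8 microM ADEP and DMSO/no-enzyme controls.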
A number is an active result; [ ] = another dose, or the depositor's remark. Unless noted, calls come from the whole dose curve; as a rule, active = well fitted curve in the direction sought with a large enough effect; inconclusive = small, poorly fitted or top-dose-only effect, or another doubt; inactive = no such curve, though single readings can be large; an effect the other way counts as inactive or inconclusive.

Results for COC(=O)C1(C(=O)OC)C(C(=O)c2ccccc2)C1c1ccccc1 (stereo not drawn) ?
TDP1 cell CPT: inactive; DT40 TDP1 no CPT: inactive; ClpP mod: inactive

What do the screens show for `C=C1C(=O)[C@]23C[C@H]1CCC2[C@@]1(C)C(C[C@@H]3O)[C@](C)(C(=O)O)C[C@H](O)[C@@H]1O` (stereo partly drawn)?
TDP1 cell CPT: inactive; DT40 TDP1 no CPT: inactive; ClpP mod: inactive

Results for COc1cccc(-n2c(=O)c3sc4ccccc4c3n(CC(=O)NC3CCCCC3)c2=O)c1 ?
TDP1 cell CPT: inactive; DT40 TDP1 no CPT: inconclusive; TDP1 block: inactive; ClpP mod: inactive

Results for C=C1CCC[C@]2(C)C[C@H]3OC(=O)C(CNCCN(CC)CC)[C@H]3CC12 (stereo partly drawn) ?
TDP1 cell CPT: inconclusive; DT40 TDP1 no CPT: 16µM; ClpP mod: inactive

How did Cn1c(=O)c2c(nc(SCCN3CCOCC3)n2Cc2cccc3ccccc23)n(C)c1=O do in these assays?
TDP1 cell CPT: 8.2µM; DT40 TDP1 no CPT: 5.2µM; TDP1 block: inactive; ClpP mod: inactive

Results for Cc1cccn2c(=O)c3cc(S(=O)(=O)c4ccccc4)c(=N)n(CC4CCCO4)c3nc12 (stereo not drawn) ?
TDP1 cell CPT: inconclusive; DT40 TDP1 no CPT: 12µM; TDP1 block: inactive

Results for Cc1ccc(Nc2nc(-c3c(C)nc4ncccn34)cs2)cc1 ?
TDP1 cell CPT: 0.018µM; DT40 TDP1 no CPT: 0.0065µM; TDP1 block: inactive; ClpP mod: inactive

How did Clc1ccc2c(N3CCOCC3)ccnc2c1 do in these assays?
TDP1 cell CPT: inactive; DT40 TDP1 no CPT: inconclusive; ClpP mod: inactive

How did Cc1ccc(NC(=O)C(=O)NCC2CCCN2S(=O)(=O)c2cccs2)cc1 (stereo not drawn) do in these assays?
TDP1 cell CPT: inconclusive; DT40 TDP1 no CPT: inconclusive; TDP1 block: inactive; ClpP mod: inactive

Results for Cc1ccc(F)c(S(=O)(=O)NC(=O)C2(C)CCN2C(=O)CCc2ccccc2)c1 (stereo not drawn) ?
TDP1 cell CPT: inactive; DT40 TDP1 no CPT: inactive; ClpP mod: inactive

How did O[C@@H]1CN(Cc2ccc(-n3cccn3)cc2)CC[C@H]1N1CCN(c2ccccc2F)CC1 do in these assays?
TDP1 cell CPT: 13µM; DT40 TDP1 no CPT: 3.7µM; ClpP mod: inactive

How did CC(=O)NC(c1cccs1)c1cc(F)c2cccnc2c1O (stereo not drawn) do in these assays?
TDP1 block: inactive

What do the screens show for `COC(=O)c1ccccc1NC(=O)Nc1ccc(C)cn1`?
TDP1 cell CPT: inactive; DT40 TDP1 no CPT: inactive; TDP1 block: inactive

How did COc1ccc(C(c2nnnn2CC2CCCO2)N2CCC(C(N)=O)CC2)cc1 (stereo not drawn) do in these assays?
TDP1 cell CPT: inactive; DT40 TDP1 no CPT: inactive; TDP1 block: inactive; ClpP mod: 28.2µM

How did O=C(C1CCC(CNc2nc(=S)[nH]c3ccccc23)CC1)N1CCN(c2ccccn2)CC1 (stereo not drawn) do in these assays?
TDP1 cell CPT: 18.4µM; DT40 TDP1 no CPT: 18.4µM; TDP1 block: inactive; ClpP mod: inactive

What do the screens show for `Cc1cccc(C(=O)N[C@@H](C)C(=O)N2CCN(c3ncccn3)CC2)c1`?
TDP1 cell CPT: inactive; DT40 TDP1 no CPT: inactive; TDP1 block: inactive; ClpP mod: inactive

What do the screens show for `Clc1ccccc1Cn1nnc(-c2ccccc2)n1`?
TDP1 cell CPT: inactive; DT40 TDP1 no CPT: inactive; TDP1 block: inactive

Results for O=C(c1ccco1)N(Cc1cccs1)c1ccc(F)cc1 ?
TDP1 cell CPT: inactive; DT40 TDP1 no CPT: inactive; TDP1 block: inactive; ClpP mod: inactive

What do the screens show for `[O-][n+]1c(/C=C/c2ccccc2)ccc2ccccc21`?
TDP1 cell CPT: 21µM; DT40 TDP1 no CPT: 16µM; ClpP mod: inactive

Results for CC(C)C[C@@H]1COc2cccc(N3CCN(Cc4ccccc4F)CC3)c2S(=O)(=O)N1 ?
TDP1 cell CPT: inconclusive; DT40 TDP1 no CPT: inconclusive; ClpP mod: inactive

How did Cc1ccc(Cn2c(N/N=C/c3ccncc3)nc3c2c(=O)n(C)c(=O)n3C)cc1 do in these assays?
TDP1 cell CPT: inconclusive; DT40 TDP1 no CPT: 18.4µM; TDP1 block: inactive; ClpP mod: inactive

Results for COC(=O)c1ccc(Nc2nc(C)cc(=O)[nH]2)cc1 ?
TDP1 cell CPT: inactive; DT40 TDP1 no CPT: inactive; TDP1 block: inactive; ClpP mod: inactive

How did O=S(=O)(c1ccc(Cl)c(NC(=S)N/N=C/c2ccc(O)cc2)c1)N1CCOCC1 do in these assays?
TDP1 cell CPT: 4.1µM; DT40 TDP1 no CPT: 4.6µM; TDP1 block: inactive; ClpP mod: inactive

Results for C=CCn1c(C)cc(C(=O)COc2ncnc3sccc23)c1C ?
TDP1 cell CPT: inconclusive; DT40 TDP1 no CPT: 16.4µM; TDP1 block: inactive; ClpP mod: inactive

Results for Cn1c2c(c(=O)[nH]c1=O)C(c1cccc(O)c1)C1=C(N2)c2ccccc2C1=O (stereo not drawn) ?
TDP1 cell CPT: 7.31µM; DT40 TDP1 no CPT: 8.2µM; TDP1 block: inactive

How did COc1cc(-c2c(-c3ccc4c(c3)OCO4)noc2-c2ccsc2)cc(OC)c1OC do in these assays?
TDP1 cell CPT: inconclusive; DT40 TDP1 no CPT: inactive; ClpP mod: inactive

What do the screens show for `COc1ccc2[nH]c(=O)c(CN(CCO)C(=O)c3cccs3)cc2c1`?
TDP1 cell CPT: inactive; DT40 TDP1 no CPT: inactive; TDP1 block: inactive; ClpP mod: inactive

Results for O=C(C[n+]1cc(-c2ccccc2)n2c1CCCCC2)c1ccc(Br)cc1 ?
TDP1 cell CPT: 21µM; DT40 TDP1 no CPT: 23µM; TDP1 block: inactive; ClpP mod: inactive

What do the screens show for `CCOC(=O)c1c(SCCN2CCCCC2)n(-c2ccccc2)c(=S)n(-c2ccccc2)c1=O`?
TDP1 cell CPT: 2.9µM; DT40 TDP1 no CPT: 4.1µM; ClpP mod: inactive

Results for O=C(Oc1cccc2c(O)cccc12)c1ccco1 ?
TDP1 cell CPT: 21µM; DT40 TDP1 no CPT: 12µM

Results for Cc1ccc(Cl)cc1N1C(=O)N(Cc2ccc(C#N)cc2)c2ccccc2S1(=O)=O ?
TDP1 cell CPT: inconclusive; DT40 TDP1 no CPT: inconclusive; TDP1 block: inactive; ClpP mod: inactive

How did O=C(CN1C(=O)NC2(CCCCCCC2)C1=O)Nc1ccc(OC(F)F)cc1 do in these assays?
TDP1 cell CPT: 23µM; DT40 TDP1 no CPT: 18µM; TDP1 block: inactive; ClpP mod: inactive

What do the screens show for `O=S(=O)(/N=C(\c1ccccc1)N1CCOCC1)c1ccc(Cl)cc1`?
TDP1 cell CPT: inconclusive; DT40 TDP1 no CPT: inactive; TDP1 block: inactive; ClpP mod: inconclusive

Results for CCCCn1c(N)c(N(CC(C)C)C(=O)COC(=O)C2(c3ccccc3)CC2)c(=O)[nH]c1=O ?
TDP1 cell CPT: inactive; DT40 TDP1 no CPT: inactive; ClpP mod: inactive

Bioassay records as filed in PubChem.
